Compounds without any hit were thinned out: in the full panel of roughly 83,000, 20% have a hit.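 For each line, cells grew in 96-well plates with the test compound present at a single concentration for 48 hours.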 A number with no mark means an inactive call. Active and inactive are the calls of the source. How the source made its calls: active means growth percent below 10; inactive means the rest.
These molecules were tested on HOP-62 NSCLC (assay: NCI-60 one-dose screen, 48 h (100 = growth as untreated, 0 = no growth, -100 = all killed)). Details: 10 µM unless noted.

Row | SMILES | growth
1 | COc1ccc(C(=O)NC(=O)Nc2ccc3c(c2)NC(=O)/C3=C\c2[nH]c(C)c(CCC(=O)O)c2C)c(F)c1 | 19.8%
2 | Cn1c(I)c(C#C[Si](C)(C)C)c(=O)[nH]c1=O | 76.4%
3 | COC(=O)c1oc2c(C(C)=O)c(OCCCN(C)C)ccc2c1C | 123%
4 | CC(C)NCC(O)COc1ccc(CC(N)=O)cc1 (centres undefined) | 102%
5 | O=C(NCCNc1nccc(-c2c(-c3cccc(O)c3)nc3sccn23)n1)Nc1cccc(C(F)(F)F)c1 | 83.5%
6 | CNCCCOc1c(Br)cc(CCNC(=O)/C(Cc2ccc(OC)c(Br)c2)=N/O)cc1Br | 67.5%
7 | COc1cccc(-c2nc3sccn3c2-c2ccnc(NCCNC(=O)c3ccccc3)n2)c1 | 111%
8 | O=C(N/N=C1\SCC(=O)N1c1ccccc1)c1cc(-c2cc3ccccc3o2)nn1-c1ccccc1 | 101%
9 | Cc1ccc2c(c1)Nc1ccc(C)cc1C2(C)C | 78.9%
10 | COc1cc(NC(C)CCCN2C(=O)c3ccccc3C2=O)c2nccc(C)c2c1OC (centres undefined) | 103%
11 | NCC(=O)NS(=O)(=O)OC[C@H]1O[C@@H](n2cnc3c(N)ncnc32)[C@H](O)[C@@H]1O | -32.1% (active)
12 | CCN(CC)CC(=O)Nc1c(C)cccc1C | 106%
13 | Nc1ncnc2c1c(-c1ccc(Oc3ccccc3)cc1)nn2C[C@@H]1SSC[C@H]1O | 37.6%
14 | COc1cc(/C=C\c2cc(/C=C\c3ccc(O)c(OC)c3)n(C(=O)CNc3ccccc3OC)n2)ccc1O | 86.4%

— PubChem BioAssay (NCI)
